Screening results deposited in PubChem by several laboratories.
HIV RNase H inh-1 – blocks HIV-1 RNase H cleavage of RNA/DNA duplex; P04585; RT-RNase H RNA/DNA duplex cleavage, fluorescence; inhibition, % at 10 µM; hit rate 1.9% among 65,000; AID 565; in the data active means inhibition above about 50%
RmlCD inh mix – RmlC/RmlD inhibition, mixture screen | hit rate 0.39% among 110,000 | RmlC/RmlD coupled enzyme inhibition, 384-well mixture HTS | inhibition, % at 5.5 µM; in the data active means inhibition above about 30%, passing the limit was not always enough; inconclusive means no clear call, values can overlap the other calls
HIV RNase H inh-2 – confirmation of HIV-1 reverse transcriptase RNase H inhibitors | shares compounds with HIV RNase H inh-1 | Recombinant RT RNase H, fluorescent RNA/DNA duplex cleavage | inhibition, % at 10 µM | hit rate 39% among 1,000; in the data active means inhibition above about 48%; inconclusive means no clear call, values can overlap the other calls
An asterisk follows results filed as active; ? = inconclusive; / = no result given. Many of the other results were omitted from the sample, so hits are more common in it than they were.

SMILES	HIV RNase H inh-1	RmlCD inh mix	HIV RNase H inh-2
Cc1oncc1C(=S)Nc1ccccc1	74*	-13	25
N#CCCN1CCN(C(=S)c2ccc(-c3ccc(Cl)cc3)o2)CC1	56*	40	13
O=C(NNC(=O)C(c1ccccc1)c1ccccc1)c1cccs1	/	2	/
COc1cc(C)nc(OCCNS(=O)(=O)c2cc(C)ccc2C)n1	-4	4	/
O=C(CSc1ccc2nnc(-c3cccnc3)n2n1)NCC1CCCO1 (configuration not stated)	7	-4	/
COc1cccc(C(c2sc3nc(C)nn3c2O)N2CCc3ccccc3C2)c1 (configuration not stated)	81*	-9	-1
CCOC(=O)N1CCN(C(=O)c2ccc3nc4ccsc4c(=O)n3c2)CC1	-9	/	/
CCCCCC(=O)N(O)C1CC(=O)N(c2ccccc2)C1=O (configuration not stated)	16	6	/
CC(C)CNC(=O)c1c(N)n(/N=C/c2ccccn2)c2nc3ccccc3nc12	61*	-5	63*
Cc1ccc(S(=O)(=O)N2CCC(=O)N(C(COCc3ccc(C(F)(F)F)cc3)Cc3ccccc3)CC2)cc1 (configuration not stated)	/	-2	/
CCC(=O)O[C@]1(C(=O)SCF)[C@H](C)C[C@H]2[C@@H]3C[C@H](F)C4=CC(=O)C=C[C@]4(C)[C@@]3(F)[C@@H](O)C[C@@]21C	/	-18	/
CCC(C)n1ncn(-c2ccc(N3CCN(c4ccc(OCC5COC(Cn6cncn6)(c6ccc(Cl)cc6Cl)O5)cc4)CC3)cc2)c1=O (configuration not stated)	73*	57	37
COc1ccc(CSc2nnc(Cc3sc(-c4ccccc4)nc3-c3ccccc3)o2)cc1	/	-8	/
CCCCCn1c(SCCCC)nc2c1c(=O)[nH]c(=O)n2C	71*	?	61*
CCO[C@H]1OC(C(=O)N2CCN(C)CC2)=C[C@@H](C)[C@@H]1CCCO	/	-11	/
Cc1ccc(C)c(OCCOCCN2CC(C)OC(C)C2)c1C (configuration not stated)	/	-4	/
COc1ccc(-c2c(C3=CCCCC3)oc3ccc(-c4ccc5c(c4)OCO5)cc23)cn1	/	2	/
O=C(Nn1c(=S)[nH]c2ccccc2c1=O)c1ccncc1	2	8	/
CN1CCN(CC(=O)N(C)c2nc(-c3ccccc3)cs2)CC1	-3	5	/
O=c1[nH]c(-c2ccc(Cl)cc2)nc2c1cnn2-c1ccccc1	9	-8	/
Fc1ccc(-n2nnc(-c3nccs3)n2)cc1	/	7	/
Clc1ccc(/C=N/c2c(-c3ccco3)nc3ccccn23)cc1	/	17	/
Nc1c(C(=O)NCC2CCCO2)sc(=S)n1-c1ccccc1 (configuration not stated)	84*	-3	?
Cc1ccc(S(=O)(=O)Nc2cc(Cl)c(O)cc2C)cc1	/	-15	/
N#Cc1c(-c2cccnc2)c2c([nH]c1=S)CCCC2	90*	-14	69*
SMILES	HIV RNase H inh-1	RmlCD inh mix	HIV RNase H inh-2
CN1CCN(C2=C(Cl)C(=O)N(c3cccc(Cl)c3)C2=O)CC1	70*	1	17
CCCC(=O)c1c[nH]c(C(=O)NCCc2ccccn2)c1	/	7	/
CCOc1ccc(C2C(C#N)=C(N)SC(N)=C2C#N)c(OCC)c1	72*	4	19
COc1ccc(/C(O)=C2\C(=O)C(=O)N(c3cc(C)on3)C2c2cccc(OC)c2OC)cc1C (configuration not stated)	1	6	/
Cc1cccc(OCCOc2ccc(/C=N/NC(=O)Cc3nnc(N)s3)cc2)c1	/	-7	/
Clc1ccc2nsnc2c1NC1=NCCN1	/	11	/
COc1[nH]c(/N=C/c2ccccc2)c(C#N)c1C#N	53*	-4	5
CCC(C)[C@H](NC(=O)Nc1ccc(C(C)=O)cc1)C(=O)OC (some centres not stated)	-3	-10	/
COc1ccnc(N=CNOCc2ccc(F)cc2Cl)c1C#N	/	-19	/
S=c1[nH]nc(COc2ccccc2)n1/N=C/C(Cl)=C/c1ccccc1	/	6	/
CC(C)c1c(C#N)c(N)nc(SCC(=O)c2cc3ccccc3oc2=O)c1C#N	75*	-5	33
CCOC(=O)/C(C#N)=C(\N)C(C)C(=O)Nc1ccccn1 (configuration not stated)	5	-11	/
CCN1C(=O)/C(=C2/Sc3ccc(OC)cc3N2C)SC1=Nc1cccc(O)c1	51*	0	28
CCCC[n+]1cc(/N=C(\[O-])OC)on1	84*	-4	8
COC(=O)C1=C(C(=O)OC)[C@@H]2Nc3ccccc3[C@@]23C[C@@H](C(=O)OC)N(C(C)=O)C3=N1	/	-313	/
O=C(O)CCCCCNC(=O)c1ccccc1	/	-6	/
Cc1cccc(NC(=O)Cn2c(C)c(C#N)c3ccccc32)c1C	72*	9	63*
O=C(CSc1nc2c(c(=O)[nH]1)CCC2)Nc1cccc(Cl)c1	87*	-9	38
